This is an account of results in PubChem BioAssay (NCATS).

Values joined by “and” are separate entries in the source; they are usually repeats but may differ in a detail not shown here. Equal values may be shown once. Inconclusive results are not listed. Active and inactive are the calls of the source. Calls follow the shape of the dose curve; as a rule, active = well fitted cell-killing curve with a large enough effect; inconclusive = small, poorly fitted or top-dose-only effect, or effect the other way; inactive = no such curve, though single readings can be large or run the other way.
Potency is read from the fitted curve at half-maximal effect.

The experiment in a line: Viability qHTS for spleen associated tyrosine kinase inhibitor (SYKi) drug resistant MV4-11 cells (AID 1963824). Also: nearly all actives have a fitted effect of over 35% in size. The following applies: SYKi-resistant MV4-11 viability, CellTiter-Glo, 72 h; series mostly up to 45 µM; viability, % of control: at the top concentration. The method in brief: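 SYK-inhibitor-resistant MV4-11 AML cells were seeded at 500 per well onto compound and cultured 72 hours (37 °C, 5% CO2). CellTiter-Glo was then added, and after 10 min at room temperature, luminescence gave viability.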
(In general: Quantitative high-throughput screening tests each substance at several concentrations.)
Regarding `CC(C)(C)c1ccc(-c2nc3ccccc3[nH]2)cc1`, the Potency is 3.99 µM (active).
Turning to `NC(=O)c1cnc(-c2ccc(C3(N)CCC3)cc2)c(-c2ccccc2)c1`, the Potency is 20.9 µM (active) and 580 nM (active).
On to `NC(N)=NCCC[C@H](NC(=O)c1sccc1NS(=O)(=O)c1cccc2nsnc12)C(=O)O`, for which the “viability, % of control” value was 74.7% (inactive).
In the case of `CCCCCC1CC1CC1CC1CCCCCCCC(=O)O` (stereo not given), the “viability, % of control” value is 92.5% [at 17.3 µM] (inactive).
As for `O=C(O)c1cc(N(Cc2ccc(C3CCCCC3)cc2)C(=O)c2ccc(Oc3ccccc3)cc2)ccc1O`, the Potency is 16.4 µM (active).
As for `CNC12CC3C[C@@](C)(C1)C[C@](C)(C3)C2`, the “viability, % of control” value is 61.5% (inactive).
Regarding `CC(C)n1cnc2c(-c3cnc(N)nc3)nc(N3CCOCC3)nc21`, the Potency was 3.17 µM (active).
`Cc1cc2occ(CN(C)CCN(C)Cc3cn(-c4cccc(C(F)(F)F)c4)c4ccccc34)c(=O)c2cc1C`: the Potency was 4.61 µM (active).
For the molecule `CC[C@H](C(=O)Nc1ccccc1N1CCCC1)c1ccccc1`, the Potency is 23.1 µM (active).
Take `COc1ccnc(CS(=O)c2nc3cc(OC(F)F)ccc3[nH]2)c1OC` (stereo not given): the “viability, % of control” value was 57.8% (inactive).
On to `CCOC(=O)[C@H](CCc1ccccc1)N[C@@H](C)C(=O)N1Cc2ccccc2C[C@H]1C(=O)O`, for which the Potency is 5.96 µM (active).
Consider `CC1(C)[C@@H]2CC=C(CO[C@@H]3O[C@H](CO[C@@H]4OC[C@H](O)[C@H](O)[C@H]4O)[C@@H](O)[C@H](O)[C@H]3O)[C@H]1C2`, for which the “viability, % of control” value was 99.9% [at 17.3 µM] (inactive).
Consider `COC(=O)N1CCC(n2ncc3c(N4CCOCC4)nc(-c4ccc(NC(=O)Nc5ccc(CO)cc5)cc4)nc32)CC1`, for which the Potency was 0.0184 µM (active).
As for `CN(C/C=C/c1ccccc1)Cc1cccc2ccccc12`, the “viability, % of control” value is 55.1% (inactive).
As for `CCn1c(-c2nonc2N)nc2c(C#CCO)ncc(OCCCN)c21`, the Potency was 1.84 µM (active).
Still for that read-out and setting: for `C[C@@H]1O[C@@H](O[C@H]2[C@@H]3C=CO[C@@H](O[C@@H]4O[C@H](CO)[C@@H](O)[C@H](O)[C@H]4O)[C@@H]3[C@@]3(CO)O[C@@H]23)[C@H](O)[C@H](OC(=O)/C=C/c2ccccc2)[C@H]1O` the value was 6.11 µM (active).
Turning to `O=C(Oc1cccc2cccnc12)c1ccccc1`, the “viability, % of control” value is 5.94% (inactive).
For `CO[C@H]1/C=C\O[C@@]2(C)Oc3c(C)c(O)c4c(O)c(c(/C=N\N5CCN(C6CCCC6)CC5)c(O)c4c3C2=O)NC(=O)/C(C)=C\C=C/[C@H](C)[C@H](O)[C@@H](C)[C@@H](O)[C@@H](C)[C@H](OC(C)=O)[C@@H]1C`, the Potency is 10 µM (active).
As to `C[C@@H]1O[C@@H](O[C@H]2[C@H](O[C@H]3CC[C@@]4(C)C(CC[C@]5(C)C4CC=C4[C@@H]6CC(C)(C)CC[C@]6(C(=O)O)CC[C@]45C)[C@]3(C)CO)OC[C@H](O)[C@@H]2O)[C@H](O)[C@H](O[C@@H]2OC[C@@H](O)[C@H](O)[C@H]2O)[C@H]1O` (stereo not given in full), the Potency was 4.91 µM (active).
For the molecule `O=C(Nc1ccc(Cl)cc1)c1ccccc1NCc1ccncc1`, the Potency is 11.6 µM (active).
With `CCNC(=O)N1CCN(CCCC(c2ccc(F)cc2)c2ccc(F)cc2)CC1`, the Potency is 18.8 µM (active).
Still for that read-out and setting: for `COc1cc(C[C@H]2C(=O)OC[C@@H]2Cc2ccc(OC)c(OC)c2)ccc1O` the value was 0.255 µM (active).
The same measure, in the same setting: for `CO[C@H]1O[C@@H]2O[C@@]3(C)CCC4[C@H](C)CCC([C@H]1C)[C@]42OO3` (stereo not given in full) the value was 2.91 µM (active).
On to `COc1ccc([C@@]2(O)c3c(ccc4c3OC(C)(CCC=C(C)C)C=C4)NC(=O)[C@@H]2OC)cc1` (stereo not given in full), for which the “viability, % of control” value was 21.9% [at 17.3 µM] (inactive).
For `CC(C)(C)c1ccc(S(=O)(=O)Nc2ccc(Cl)cc2C(=O)c2cc[n+]([O-])cc2)cc1`, the Potency was 20.6 µM (active).
Regarding `Cc1nc2ccc(CN(C)c3ccc(C(=O)NC(CCC(=O)O)C(=O)O)s3)cc2c(=O)[nH]1` (stereo not given), the Potency was 0.0073 µM (active).
The same measure, in the same setting: for `CCN(Cc1cc(Nc2nc(C)cn3c(-c4cn[nH]c4)cnc23)sn1)C(C)(C)CO` the value was 0.0082 µM (active).
`C#CCOc1ccc2c(c1)c(-c1ccc(C(C)C)cc1)nc(=O)n2C(C)C`: the Potency was 9.2 µM (active).
With `C[C@@H]1O[C@@H](O[C@H]2[C@H](O[C@H]3CO[C@@H](O[C@H]4CC[C@@]5(C)C(CC[C@]6(C)C5CC[C@]57OC[C@@]8(CC[C@](C)(CO)CC85)[C@H](O)C[C@]76C)C4(C)C)[C@H](O[C@@H]4O[C@H](CO)[C@@H](O)[C@H](O)[C@H]4O)[C@H]3O)O[C@H](CO)[C@@H](O)[C@@H]2O)[C@H](O)[C@H](O)[C@H]1O` (stereo not given in full), the viability, % of control was 95% [at 9.25 µM] (inactive).
Same read-out and setting: for `Cc1occc(=O)c1O[C@@H]1O[C@H](CO[C@@H]2OC[C@](O)(CO)[C@H]2O)[C@@H](O)[C@H](O)[C@H]1O` the value was 138% [at 17.3 µM] (inactive).
Consider `CC1OC(OC2C(O)COC(O[C@@H]3[C@@H](O)[C@@H](O)[C@H](OC4C(OC(=O)[C@]56CCC(C)(C)CC5C5=CCC7[C@@]8(C)C[C@H](O)[C@H](OC9OC(CO)C(O)C(O)C9O)[C@@](C)(CO)C8[C@H](O)C[C@@]7(C)[C@]5(C)CC6)OCC(O)C4O)O[C@H]3C)C2O)C(O)C(O)C1O` (stereo not given in full), for which the Potency is 1.23 µM (active).
Take `COc1cc(O)c2c(c1)/C=C/C[C@H](O)[C@H](O)C(=O)/C=C\C[C@H](C)OC2=O`: the Potency was 0.259 µM (active).
Regarding `CC1=CC(=O)CC(C)(C)[C@@]1(O)CC[C@@H](C)O[C@@H]1O[C@H](CO)[C@@H](O)[C@H](O)[C@H]1O`, the “viability, % of control” value was 83% (inactive).
Consider `COC(=O)c1ccc2c(c1)[nH]c1ncnc(NCCCN3CCCCC3)c12`, for which the Potency is 9.2 µM (active).
As to `CC1(C)O[C@@]2(C)CC[C@@H]1C[C@@H]2OC1OC(CO)C(O)C(O)C1O` (stereo not given in full), the “viability, % of control” value was 86% (inactive).
On to `CCOC(=O)Nc1nc2ccccc2[nH]1`, for which the Potency was 10.3 µM (active).
Take `O=C(Nc1ccc(-n2nc(C(F)(F)F)cc2C(F)(F)F)cc1)c1ccncc1F`: the Potency was 10.3 µM (active).
In the case of `CC1CC(=O)C2=C(C1)C1OC1C1(O)C2C(=O)c2cccc(O)c2C1O` (stereo not given), the “viability, % of control” value is 6.12% (inactive).
With `COC(=O)CC(C)(O)CC(=O)OCc1ccc(O[C@@H]2O[C@H](CO)[C@@H](O)[C@H](O)[C@H]2O)cc1` (stereo not given in full), the “viability, % of control” value is 100% [at 17.3 µM] (inactive).
In the case of `COc1ccccc1[C@@H]1C2=C(CC(C)(C)CC2=O)Nc2n[nH]c(C(F)(F)F)c21`, the Potency was 23.1 µM (active).
